The values below come from PubChem BioAssay (NCATS).

Structures are written as SMILES. Inconclusive results are not listed. Active and inactive are the calls of the source. Unless noted, calls follow the shape of the dose curve; as a rule, active = well fitted curve in the direction sought with a large enough effect; inconclusive = small, poorly fitted or top-dose-only effect, or another doubt; inactive = no such curve, though single readings can be large; an effect the other way counts as inactive or inconclusive.

The target of assay [1] is Rap guanine nucleotide exchange factor 3 (Homo sapiens) (UniProt O95398). Briefly: Confirmatory qHTS for antagonist of cAMP-regulated guanine nucleotide exchange factor 3 (EPAC1) (AID 1645880). Also: nearly all actives have a fitted effect of over 55% in size. Also: potency is read from the fitted curve at half-maximal effect.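 As to activity, negative = inhibition: plate controls were DMSO only for no effect and full effect of the ATA control for full effect.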 The note with it: EPAC1 Rap1B-BODIPY-GDP exchange, fluorescence; activity, negative = inhibition: at 115 µM (top of the series). The essentials:
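Released BODIPY-GDP fluoresces less than Rap1-bound BODIPY-GDP; the signal is followed at 480/540 nm at 5-min intervals over 30 min, after 5 min at room temperature. Reactions contain 100 nM EPAC1, 250 nM RAP1B-BODIPY-GDP and 50 uM GDP; results are normalized to ATA and DMSO.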

Assay [2] has the same target. Briefly: Confirmatory qHTS for agonist of cAMP-regulated guanine nucleotide exchange factor 3 (EPAC1) (AID 1645881).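 Also: EPAC1 catalysed release of BODIPY-GDP from Rap1B seen as fluorescence loss; 100% = effect of cAMP agonist control; nearly all actives have a fitted effect of over 75% in size.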 Background: qHTS replaces the single test concentration by a dilution series.
Assay [3] has as its target Rap guanine nucleotide exchange factor 4 (Homo sapiens) (UniProt Q8WZA2). Briefly: Confirmatory qHTS for agonist of cAMP-regulated guanine nucleotide exchange factor 4 (EPAC2) (AID 1645884).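 Also: nucleotide exchange releases bodipy-GDP from Rap1 and this lowers its fluorescence; % is scaled to controls: 0 for no effect and ±100 for the full control effect; nearly all actives have a fitted effect of over 65% in size.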
Assay [4] has the same target. Briefly: Confirmatory qHTS for antagonist of cAMP-regulated guanine nucleotide exchange factor 4 (EPAC2) (AID 1645885). Also: nearly all actives have a fitted effect of over 25% in size. Also: potency is read from the fitted curve at half-maximal effect. As to activity change, negative = inhibition: % is scaled to controls: 0 for no effect and ±100 for the full control effect.
Assay [5] has as its target Rap guanine nucleotide exchange factor 3 (Homo sapiens) (UniProt O95398). Briefly: Counterscreen qHTS for antagonist of cAMP-regulated guanine nucleotide exchange factor 3 (EPAC1) (AID 1645888). Also: % of control where 0% means no effect. The essentials:
(§1)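 Rap1B–BODIPY-GDP (250 nM) with 50 uM GDP; compounds pin-transferred to 9.74 nM–152 uM final (activator) or from 7.32 nM upwards (inhibitor). Fluorescence Ex/Em 480/540 nm read at 5 and 30 min, then after adding cAMP or buffer, at room temperature.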
(A counterscreen serves to expose hits that act by an unwanted route or on another target.)

The target is the same in assay [6]. Briefly: Counterscreen qHTS for agonist of cAMP-regulated guanine nucleotide exchange factor 3 (EPAC1) (AID 1645889). Also: % of control where 0% means no effect; nearly all actives have a fitted effect of over 40% in size. The essentials:
as §1

The target of assay [7] is Catechol O-methyltransferase (Homo sapiens) (UniProt P21964). Briefly: Confirmatory Screen for Target Class Profiling of Small Molecule Inhibitors of Methyltransferases (AID 1745852; calls by dose curve; also: potency is read from the fitted curve at half-maximal effect). The note with it: MTase-Glo luminescence, SAH detection, recombinant enzyme; measured here: COMT max response; stronger effect = lower value.
Assay [8] concerns the target Guanidinoacetate N-methyltransferase (Homo sapiens) (UniProt Q14353). The description is as above. The note with it: activity change, negative = inhibition: at 57.3 µM (top of the series) unless noted.
The target in assay [9] is Nicotinamide N-methyltransferase (Homo sapiens) (UniProt P40261). The assay is described as above. The settings on record: MTase-Glo luminescence, SAH detection, recombinant enzyme; measured here: NNMT max response; stronger effect = lower value.
Assay [10] has as its target Phenylethanolamine N-methyltransferase (Homo sapiens) (UniProt P11086). Described as above. The note with it: MTase-Glo luminescence, SAH detection, recombinant enzyme; measured here: PNMT max response; stronger effect = lower value.
The nature of assay [11]: qHTS for Inhibitors of Plasmodium falciparum (DD2) proliferation (AID 504314).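 Also: parasite DNA measured by SYBR Green fluorescence after red cell lysis; plate controls were DMSO vehicle for no effect and artemisinin wells for full effect.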 The essentials: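 Normalization used 0.29 uM artemisinin as full inhibition and DMSO as baseline. Parasitized erythrocytes were exposed to compounds for 72 h (37C, 5% CO2), then lysed with saponin/Triton buffer containing SYBR Green I.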
Assay [12] can be described thus: qHTS for Inhibitors of Plasmodium falciparum (GB4) proliferation (AID 504315).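 Also: 0% = DMSO vehicle and -100% = 0.29 µM artemisinin control; nearly all actives have a fitted effect of over 50% in size.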 The essentials: (§2)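 Parasite growth measured as SYBR Green DNA fluorescence (ex 485, em 535 nm) after overnight lysis following 72 h culture at 37 °C, 0.3% parasitemia, 2.5% hematocrit. Values normalized against DMSO and 0.29 uM artemisinin controls, with plate-stack correction.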
The nature of assay [13]: qHTS for Inhibitors of Plasmodium falciparum (7G8) proliferation (AID 504316).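 Also: 0% = DMSO vehicle and -100% = 0.29 µM artemisinin full kill; nearly all actives have a fitted effect of over 65% in size.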 The essentials: as §2
Assay [14] in a line: qHTS for Inhibitors of Plasmodium falciparum (CP250) proliferation (AID 504320).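 Also: plate controls were DMSO vehicle for no effect and 0.29 µM artemisinin control for full effect.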 The essentials:
as §2

Sequence of Rap guanine nucleotide exchange factor 4 (Homo sapiens) (Q8WZA2 whole entry, looked up): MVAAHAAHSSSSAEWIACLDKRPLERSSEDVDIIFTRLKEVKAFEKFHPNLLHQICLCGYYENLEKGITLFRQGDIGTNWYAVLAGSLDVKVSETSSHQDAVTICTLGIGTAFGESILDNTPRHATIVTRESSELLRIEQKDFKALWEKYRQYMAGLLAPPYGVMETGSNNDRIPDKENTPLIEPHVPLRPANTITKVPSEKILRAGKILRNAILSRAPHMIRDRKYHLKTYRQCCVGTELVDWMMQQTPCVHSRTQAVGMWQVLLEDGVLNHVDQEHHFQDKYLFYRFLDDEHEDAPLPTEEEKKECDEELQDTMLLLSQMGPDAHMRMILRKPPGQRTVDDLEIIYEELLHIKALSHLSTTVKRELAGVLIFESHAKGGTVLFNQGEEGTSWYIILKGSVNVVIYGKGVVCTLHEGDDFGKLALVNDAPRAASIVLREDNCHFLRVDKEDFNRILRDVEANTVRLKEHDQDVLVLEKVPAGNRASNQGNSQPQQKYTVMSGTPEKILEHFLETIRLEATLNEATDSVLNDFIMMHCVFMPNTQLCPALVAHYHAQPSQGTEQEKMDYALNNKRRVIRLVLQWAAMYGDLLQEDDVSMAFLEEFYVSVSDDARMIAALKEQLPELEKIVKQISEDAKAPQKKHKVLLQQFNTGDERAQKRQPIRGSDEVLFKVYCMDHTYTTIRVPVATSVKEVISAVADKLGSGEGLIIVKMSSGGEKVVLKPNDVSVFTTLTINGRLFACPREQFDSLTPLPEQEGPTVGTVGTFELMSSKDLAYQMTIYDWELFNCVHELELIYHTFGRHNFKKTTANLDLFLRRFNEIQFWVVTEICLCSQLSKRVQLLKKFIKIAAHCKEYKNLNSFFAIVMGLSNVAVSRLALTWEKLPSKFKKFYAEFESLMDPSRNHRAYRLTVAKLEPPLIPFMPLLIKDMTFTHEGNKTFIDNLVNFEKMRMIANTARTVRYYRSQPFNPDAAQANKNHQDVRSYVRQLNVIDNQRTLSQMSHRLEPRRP
Sequence of Rap guanine nucleotide exchange factor 3 (Homo sapiens) (O95398 whole entry, looked up): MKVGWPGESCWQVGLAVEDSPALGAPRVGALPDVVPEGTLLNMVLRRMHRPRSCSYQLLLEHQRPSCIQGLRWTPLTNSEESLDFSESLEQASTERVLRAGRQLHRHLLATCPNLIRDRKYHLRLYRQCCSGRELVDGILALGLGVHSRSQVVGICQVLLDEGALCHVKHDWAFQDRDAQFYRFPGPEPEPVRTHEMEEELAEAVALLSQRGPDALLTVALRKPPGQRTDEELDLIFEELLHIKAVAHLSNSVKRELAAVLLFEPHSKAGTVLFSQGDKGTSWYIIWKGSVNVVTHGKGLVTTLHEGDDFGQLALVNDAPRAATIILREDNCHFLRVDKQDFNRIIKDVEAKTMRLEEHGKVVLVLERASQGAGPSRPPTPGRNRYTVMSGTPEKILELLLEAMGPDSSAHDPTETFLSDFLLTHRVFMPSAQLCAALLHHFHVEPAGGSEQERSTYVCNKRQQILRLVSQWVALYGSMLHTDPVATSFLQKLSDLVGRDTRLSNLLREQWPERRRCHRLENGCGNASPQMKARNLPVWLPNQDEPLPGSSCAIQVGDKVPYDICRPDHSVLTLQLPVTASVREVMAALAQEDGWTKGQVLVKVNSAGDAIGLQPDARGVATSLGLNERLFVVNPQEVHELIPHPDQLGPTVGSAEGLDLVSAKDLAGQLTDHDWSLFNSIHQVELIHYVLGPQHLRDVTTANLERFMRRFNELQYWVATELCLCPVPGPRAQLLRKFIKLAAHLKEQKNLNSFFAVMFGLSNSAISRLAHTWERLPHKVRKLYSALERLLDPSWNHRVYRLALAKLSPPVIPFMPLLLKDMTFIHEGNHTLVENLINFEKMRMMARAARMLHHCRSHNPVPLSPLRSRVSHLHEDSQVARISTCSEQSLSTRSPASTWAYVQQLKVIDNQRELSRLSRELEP
Sequence of Catechol O-methyltransferase (Homo sapiens) (P21964 whole entry, looked up): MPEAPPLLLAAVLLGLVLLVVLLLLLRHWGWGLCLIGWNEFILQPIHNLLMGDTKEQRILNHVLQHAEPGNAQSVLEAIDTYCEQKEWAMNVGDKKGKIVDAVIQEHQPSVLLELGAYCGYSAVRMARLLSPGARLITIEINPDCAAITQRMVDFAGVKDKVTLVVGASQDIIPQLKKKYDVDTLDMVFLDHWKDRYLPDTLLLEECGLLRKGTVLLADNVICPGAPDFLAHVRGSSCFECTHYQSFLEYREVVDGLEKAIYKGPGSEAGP
Sequence of Nicotinamide N-methyltransferase (Homo sapiens) (P40261 whole entry, looked up): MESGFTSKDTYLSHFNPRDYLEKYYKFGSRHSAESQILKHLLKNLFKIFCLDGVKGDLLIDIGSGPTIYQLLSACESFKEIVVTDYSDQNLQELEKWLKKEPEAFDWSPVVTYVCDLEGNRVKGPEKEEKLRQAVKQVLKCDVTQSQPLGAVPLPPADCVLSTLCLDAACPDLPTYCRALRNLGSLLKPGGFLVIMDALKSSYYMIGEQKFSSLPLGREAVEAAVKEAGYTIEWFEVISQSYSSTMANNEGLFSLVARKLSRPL
Sequence of Phenylethanolamine N-methyltransferase (Homo sapiens) (P11086 whole entry, looked up): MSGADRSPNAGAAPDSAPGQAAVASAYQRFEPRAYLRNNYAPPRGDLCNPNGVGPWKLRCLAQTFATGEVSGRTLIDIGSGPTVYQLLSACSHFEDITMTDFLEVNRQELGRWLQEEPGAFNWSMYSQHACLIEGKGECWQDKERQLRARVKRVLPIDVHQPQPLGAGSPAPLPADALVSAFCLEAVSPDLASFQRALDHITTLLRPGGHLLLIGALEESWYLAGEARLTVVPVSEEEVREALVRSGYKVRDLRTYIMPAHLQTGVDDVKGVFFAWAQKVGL

For `COc1ccc(C)cc1NC(=O)c1ccccc1NS(=O)(=O)c1ccc(Cl)s1`, the Potency in [1] is 75.7 µM (active). Moreover, the Potency result in assay [2], in assay [3], in assay [4], in [5] and in [6] was “inactive” each time.

For `O=C(NCCc1ccccc1)c1ccc2c(=O)[nH]c3c(C(=O)NCC4CCCO4)sc(=S)n3c2c1` (configuration not stated), the Potency is 75.7 µM (active) in [1], 30.1 µM (active) in [4] and 24.1 µM (active) in assay [8]. In addition, the Potency entry in [2], in [3], in assay [5] and in [6] was “inactive” each time. Besides, the activity in assay [7] is -68.6%; in assay [9] it was -55.9%; in assay [10] it was -66.7%.

`COc1ccc(C)cc1Cn1nnc2ccccc21`: the Potency entry in assay [1], in [2], in assay [3], in assay [4], in assay [5] and in [6] was “inactive” throughout.

With `Cc1cc(Br)ccc1-n1[nH]c(C)c(C=Nc2cccc3nsnc23)c1=O`, the Potency result in assay [1], in [2], in assay [3], in assay [4], in assay [5] and in [6] was “inactive” in each case.

`CC(=O)Nc1sc(/C(C#N)=C\c2cccc(Cl)c2)nc1-c1ccc(C)cc1`: the Potency result in assay [1], in [2] and in assay [4] was “inactive” in each case. Also, the activation is -17.2% [at 17.1 µM, percent relative to cAMP agonist control] (inactive) in assay [3] and 23.7% [at 30.8 µM] (inactive) in assay [6]. Besides, the activity change, negative = inhibition in [5] is 148% [at 30.8 µM] (inactive).

Turning to `COc1ccc2c(c1)O[C@H](c1ccc3c(c1)OCO3)[C@@H](O)C2=O`, the outcome in assay [11], in assay [12], in assay [13] and in assay [14] was “inactive” each time. For the same molecule, the Potency result in assay [1], in [2] and in assay [4] was “inactive” each time. The activation is 6.45% [at 17.1 µM, percent relative to cAMP agonist control] (inactive) in assay [3] and 17% [at 30.8 µM] (inactive) in assay [6]. In assay [5], the activity change, negative = inhibition is -0.524% [at 30.8 µM] (inactive).

Take `COc1ccc(/C=N/Nc2nnc(C)n2N)cc1OC(C)=O`: the Potency entry in assay [1], in assay [2], in [3], in [4], in assay [5] and in assay [6] was “inactive” throughout.

`Cc1cccc(NC(=O)C2CCCN(S(=O)(=O)c3ccc4c(c3)oc(=O)n4C)C2)c1` (configuration not stated): the Potency entry in [1], in assay [2] and in [4] was “inactive” in each case. In addition, the activation is 3.99% [at 17.1 µM, percent relative to cAMP agonist control] (inactive) in assay [3] and 7.38% [at 30.8 µM] (inactive) in [6]. The activity change, negative = inhibition in assay [5] is -11.5% [at 30.8 µM] (inactive).

With `CCCc1cc2c(-c3ccccc3)cc(=O)oc2cc1OCc1ccc(C(=O)O)o1`, the values for the Potency in assay [1] and in assay [8] were 75.7 µM (active) and 24.1 µM (active), respectively. The Potency entry in assay [2], in assay [3], in [4], in [5] and in [6] was “inactive” in each case. The activity in assay [7] was -44.4%; in assay [9] it was -57.8%; in assay [10], -42%.

Take `N#Cc1c(Nc2ccccc2)sc(C(=O)c2ccccc2)c1N`: the Potency result in assay [1], in [2] and in assay [4] was “inactive” in each case. Besides, the activation is 9.46% [at 17.1 µM, percent relative to cAMP agonist control] (inactive) in assay [3] and 19.9% [at 30.8 µM] (inactive) in assay [6]. Moreover, the activity change, negative = inhibition in [5] was 13.4% [at 30.8 µM] (inactive).
